TIM10 inh – TIM10 yeast growth inhibition; inhibition, % at 10 µM; hit rate 1.4% among 330,000; S. cerevisiae TIM10 strain growth, BacTiter-Glo luminescence, 24 h;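 active = inhibition of 40% or more at the single tested concentration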;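 note: wild-type TIM10 isogenic control strain grown at permissive 25 °C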
PfHsp90 yeast 2 – growth inhibition of yeast expressing Plasmodium Hsp90 | inhibition, % at 9.4 µM | hit rate 0.32% among 310,000 | AID 504621 | S. cerevisiae expressing PfHsp90, BacTiter-Glo ATP, 48 h; yeast lacking PDR1 and PDR3 efflux regulators;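 active = every replicate shows inhibition above about 80%, whatever the replicate mean, limit read from the data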;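 note: 0% = DMSO neutral controls and 100% = 20 µM radicicol positive controls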
tim10-1 inh – tim10-1 yeast growth inhibition. hit rate 2.2% among 330,000. S. cerevisiae tim10-1 ts strain growth, BacTiter-Glo, 24 h. inhibition, % at 20 µM;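 active = inhibition of at least 40%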;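 note: mutant grown at 25 °C; 0% = DMSO wells with yeast and 100% = wells holding no yeast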
SUMO Mot1 rescue – SUMOylation pathway inhibition by Mot1-301 growth rescue. S. cerevisiae Mot1-301 growth rescue, ATP luminescence, 38.5C; percent above DMSO median, 100 means doubled. growth rescue, % at 18.8 µM. hit rate 1% among 320,000;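 active = every valid replicate shows activation above 250% relative to neutral control wells; inactive = the rest, any valid replicate at or below 250%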;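 note: OY570 slx delta 5 strain wells were the positive control but not used for scaling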
tim23-1 inh – inhibits growth of tim23-1 mutant yeast | S. cerevisiae tim23-1 growth, BacTiter-Glo luminescence, 24 h | inhibition, % at 20 µM | hit rate 1.3% among 330,000;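 active = growth inhibition of the mutant yeast at or above 50%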;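 note: temperature-sensitive mutant grown at 25 °C; plate controls were DMSO-treated mutant yeast for no effect and medium wells lacking yeast for full effect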
tim10-1 confirm – confirmation of tim10-1 mutant yeast growth inhibitors | hit rate 56% among 7,400 | shares compounds with tim10-1 inh | S. cerevisiae tim10-1 ts strain growth, BacTiter-Glo, 24 h | AID 463213 | inhibition, % at 20 µM;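 active = inhibition of yeast growth at or above a set limit in either of two repeat tests at 20 µM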;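 note: tim10-1 mutant grown at permissive 25 °C to find synthetic lethal compounds; 0% = DMSO yeast wells and 100% = medium wells without yeast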
tim10 confirm – TIM10 yeast growth inhibition, confirmed | shares compounds with TIM10 inh | S. cerevisiae tim10 strain growth, BacTiter-Glo luminescence, 24 h | inhibition, % at 10 µM | hit rate 63% among 4,600 | AID 463215;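 active = inhibition of yeast growth at or above a set limit in either of two replicates at 10 µM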;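 note: this counterscreen used the strain with wild-type TIM10; 0% = yeast with DMSO and 100% = medium wells lacking yeast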
tim23-1 confirm – confirmation of tim23-1 mutant yeast growth inhibitors. hit rate 83% among 4,400. S. cerevisiae tim23-1 growth, BacTiter-Glo luminescence, 24 h. shares compounds with tim23-1 inh. inhibition, % at 20 µM;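 active = inhibition above about 39% in either of two replicate wells at 20 µM, limit read from the data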;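 note: temperature-sensitive tim23-1 mutant grown at 25 °C; 0% = DMSO wells with yeast and 100% = medium wells without yeast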
* marks the source's active call; other numbers are inactive results; nt = no result given. A selection: hits, their analogues and other compounds. The true share with any hit is near 4.4%.

SMILES	TIM10 inh	PfHsp90 yeast 2	tim10-1 inh	SUMO Mot1 rescue	tim23-1 inh	tim10-1 confirm	tim23-1 confirm	others
CC1=NOC(=O)/C1=C\c1ccc(-c2ccc(Cl)cc2Cl)o1	21	72	46*	nt	81*	46*	51*
COc1cc(/C=C2\SC(c3ccc(C)cc3)=NC2=O)cc(OC)c1O	44*	-17	54*	7	53*	38*	49*	tim10 confirm=40*
O=C1Nc2ccccc2/C1=C\C(=O)c1ccccc1	82*	1	52*	-7	88*	52*	-43	tim10 confirm=93*
O=C(CCC(=O)c1ccccc1)Nc1ccc(C(=O)O)cc1	-4	17	16	14	7	nt	nt
O=C(Oc1ccc(Br)cc1C(=O)/C=C/c1ccccc1F)c1ccco1	70*	-141	41*	93	60*	40*	43*	tim10 confirm=62*
COc1ccccc1Cn1c(=O)c2ccccc2n2c(Sc3ncnc4sccc34)nnc12	45*	0	43*	110	45	34*	nt	tim10 confirm=30
COCCN1C(=O)c2ccc(C(=O)Nc3nccs3)cc2C1=O	12	2	2	23	14	nt	nt
NC(=O)CC(NC(=O)Cc1ccc(Br)cc1)c1ccc(N2CCN(c3ccc(F)cc3)CC2)c([N+](=O)[O-])c1 (centres undefined)	-11	-22	-14	8	4	nt	nt
O=S(=O)(NCCCN1CCOCC1)c1ccc(Cl)s1	1	-5	-19	12	0	nt	nt
CN(C)c1ccc(/C=N\NC(=S)SCN2C(=O)C3CCC(C)(C2=O)C3(C)C)cc1 (centres undefined)	53*	-21	61*	45	53*	52*	47*	tim10 confirm=-20
Cc1cc(-c2nnc(SCC(=O)Nc3nccs3)o2)no1	-19	13	-6	14	-20	nt	nt
O=C(C1CCC1)N1CCc2cc(S(=O)(=O)N3CCCCC3)ccc21	9	3	29	-9	19	nt	nt
O=C(NC1=NCCS1)c1cc(-c2ccc(F)cc2)nc2ccccc12	51*	-5	50*	0	59*	51*	60*	tim10 confirm=-8
O=C(NC(=S)Nc1cccc(F)c1)c1cccc([N+](=O)[O-])c1	6	-8	49*	-28	54*	3	52*
